This excerpt belongs to a sample that is enriched for hits.
Tb PYK inh – qHTS of Trypanosoma Brucei Inhibitors; pyruvate kinase (Trypanosoma brucei), Q57TT1; TbPYK enzyme, Kinase-Glo Plus ATP luminescence, 45 min; Potency, µM (highest dose often 76.8 µM), without a hit: top-dose activity, negative = inhibition, most hits filed as inhibitors; hit rate 0.12% among 410,000; also: potency is read from the fitted curve at half-maximal effect; % is scaled to controls: 0 for no effect and ±100 for the full control effect; nearly all actives have a fitted effect of over 50% in size
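TbPYK + substrate in 50 mM TEA pH 7.2, 100 mM KCl, 10 mM MgCl2, 0.05% BSA, 0.01% Tween-20; cpd pinned; ADP 130 uM final; 45 min RT; Kinase-Glo Plus 10 min; luminescence endpoint.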
Sm TGR inh – qHTS Assay for the Inhibitors of Schistosoma Mansoni Peroxiredoxins. Schistosoma mansoni thioredoxin glutathione reductase (TGR), Q962Y6. hit rate 3% among 360,000. AID 485364, 2010. Potency, µM (series often up to 114 µM), inactives show top-dose activity change, negative = inhibition, actives largely listed as inhibitors. purified TGR, DTNB reduction, TNB absorbance 405 nm; also: potency is read from the fitted curve at half-maximal effect; % is scaled to controls: 0 for no effect and ±100 for the full control effect; nearly all actives have a fitted effect of over 60% in size
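TGR 20 nM + NADPH 100 uM (dispensed conc.), cpd preinc 15 min RT; start with NADPH (500 uM addition) then DTNB (15 mM addition). Kinetic TNB absorbance, 405 nm filter. Four-parameter Hill fit across titration.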
Shiga inhibitor – A qHTS for Small Molecule Inhibitors of Shiga Toxin | inhibition, % at 38.7 µM | Vero cells, Shiga toxin protein synthesis inhibition reporter | AID 2315, 2010 | hit rate 9.2% among 290,000; in the data active = inhibition mostly above about 28%, no sharp cut-off; inactive = mostly below about 43%; also: 0% is about no effect
LmPK inh – qHTS Assay for Inhibitors of Leishmania Mexicana Pyruvate Kinase (LmPK) | hit rate 0.37% among 290,000 | Q27686 | AID 1721, 2009 | purified LmPK, Kinase-Glo ATP luminescence, 1 h | Potency, µM (series often up to 57.5 µM), for inactives: at the top dose activity change, negative = inhibition, usual class: inhibitors; also: potency is read from the fitted curve at half-maximal effect; % is scaled to controls: 0 for no effect and ±100 for the full control effect
Target sequence (Q27686 whole entry, looked up): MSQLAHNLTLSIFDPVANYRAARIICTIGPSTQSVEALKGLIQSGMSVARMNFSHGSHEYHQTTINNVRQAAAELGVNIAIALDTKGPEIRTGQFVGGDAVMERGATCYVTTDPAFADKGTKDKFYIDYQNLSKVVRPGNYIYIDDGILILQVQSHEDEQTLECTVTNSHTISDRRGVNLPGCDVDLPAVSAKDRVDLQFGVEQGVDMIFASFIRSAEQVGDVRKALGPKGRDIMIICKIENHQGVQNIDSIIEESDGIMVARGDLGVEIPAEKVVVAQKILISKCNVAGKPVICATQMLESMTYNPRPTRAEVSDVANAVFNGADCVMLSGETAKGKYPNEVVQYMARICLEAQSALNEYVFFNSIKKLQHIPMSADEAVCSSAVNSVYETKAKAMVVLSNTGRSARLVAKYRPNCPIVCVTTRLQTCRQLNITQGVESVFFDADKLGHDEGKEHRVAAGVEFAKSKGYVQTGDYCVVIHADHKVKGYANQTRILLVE
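Screened at intermediate enzyme activity to detect both inhibitors and activators: LmPK at 0.1 nM, with a 0.5 nM enzyme column as activation reference. PEP 0.5 mM, ADP 0.1 mM; ATP detected by luminescence after 1 h.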
Cycloheximide cs – Cycloheximide Counterscreen for Small Molecule Inhibitors of Shiga Toxin; cell reporter, cycloheximide protein synthesis inhibition counterscreen; max response, %; hit rate 12% among 300,000; in the data active = max response mostly above about 13%, no sharp cut-off; inactive = mostly below about 14%; also: read at 38.3 µM for the half of the compounds with a filed dose; 0% is about no effect
Giardia FBPA inh – qHTS Assay for Inhibitors of Fructose-1,6-bisphosphate Aldolase from Giardia Lamblia; purified Giardia FBPA; hit rate 0.71% among 290,000; Potency, µM (top dose mostly 59.6 µM), for inactives: at the top dose activity, negative = inhibition, most hits filed as inhibitors; AID 2451, 2010; A8B2U2; also: potency is read from the fitted curve at half-maximal effect; % is scaled to controls: 0 for no effect and ±100 for the full control effect; nearly all actives have a fitted effect of over 55% in size
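40 nM FBPA preincubated 10 min at RT with compound (up to 57.5 uM final), then substrate plus GAPDH/TPI/NAD/arsenate coupling and diaphorase/resazurin added. Fluorescence read after 20 min at RT, 525/598 nm.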
* hit, by the source's call; ? = inconclusive; / = not tested or not shown; [ ] = remark or other dose. Unless noted, calls follow the shape of the dose curve; as a rule, active = well fitted curve in the direction sought with a large enough effect; inconclusive = small, poorly fitted or top-dose-only effect, or another doubt; inactive = no such curve, though single readings can be large; an effect the other way counts as inactive or inconclusive.

SMILES	Tb PYK inh	Sm TGR inh	Shiga inhibitor	LmPK inh	Cycloheximide cs	Giardia FBPA inh
O=C(O)Cc1ccc(NC(=O)Nc2cccc(Cl)c2)cc1	-17.8%	13.5%	-8.8	-9.3%	-3.3	2.8%
Cc1cccc(Cl)c1NC(=O)N1CCCN(c2nc3ccc(Cl)cc3s2)CC1	12.4%	8.8%	43.8*	11.2%	24.5*	2.8%
O=C(NNC(=O)c1ccccc1O)c1ccc(-c2ccc([N+](=O)[O-])cc2)o1	-1.3%	0.0%	/	/	/	/
CCN1CCCC1CNC(=O)c1csc2c1CCCC2 (configuration not stated)	4.2%	-12.9%	-3.1	6.8%	-1.6	0.4%
Cc1ccc(C(=O)Cn2c(NCCO)nc3ccccc32)cc1	-7.6%	3.6%	34.8	2.2%	-1.3	4.8%
Cc1cc(C)n(-c2ccc(C(=O)Nc3ccc4c(c3)OCCO4)cc2)n1	7.5%	-2.4%	100.0*	-3.4%	45.4*	-19.3%
Cc1ccc(NC(=O)N2CCN(C)CC2)cc1NC(=O)N1CCN(C)CC1	-15.3%	20.5%	48.9	0.4%	11.7*	0.2%
CCc1sc(C(=O)NCc2ccco2)cc1C	-11.5%	-0.7%	63.7*	1.8%	13.3	12.0%
C=CCNC(=S)NC(=O)c1csc([N+](=O)[O-])c1	-4.6%	?	4.0	5.0%	1.2	?
Nc1c([N+](=O)[O-])ccc(Oc2ccccc2)c1Cl	/	/	26.3	/	7.4	-20.3%
COC(=O)c1cc(OC)c(=O)c2c(OC)c(OC)ccc2c1	/	/	/	/	/	1.7%
COc1ccc(-c2cnn3c(N)c(S(=O)(=O)C(C)(C)C)cnc23)cc1	-21.1%	0.3%	40.3	3.0%	31.6*	-12.2%
NC(=O)NC(=O)CC1S/C(=N/N=C/c2ccccc2)NC1=O (configuration not stated)	0.9%	4.1%	-4.4	0.1%	-6.6	-0.4%
O=C(CCNC(=O)c1ccccc1Cl)Nc1nc(-c2ccc(F)cc2)cs1	-10.4%	-0.5%	-4.8	7.3%	0.4	-0.4%
COc1ccc2c(c1OC)C(=O)OC2Nc1nc(-c2ccc(-c3ccccc3)cc2)cs1 (configuration not stated)	-0.8%	-19.9%	120.7*	-0.4%	80.2*	3.6%
CCOC(=O)c1snc(C(=O)NC2CCCCC2)c1N	-15.3%	6.0%	160.6*	-0.8%	24.4*	0.8%
CC(C)c1ccc(-c2csc(NC(=O)c3cccs3)c2C(=O)O)cc1	-5.0%	0.4%	34.3*	-3.7%	15.0	11.0%
O=C(c1cc(C(F)(F)F)cc(C(F)(F)F)c1)N1CCC2(CC1)CN(c1ccccn1)C2	0.2%	/	/	/	/	-5.4%
CC1(C(=O)NS(C)(=O)=O)CCN1C(=O)Cc1ccc(-c2ccccc2)cc1 (configuration not stated)	-6.7%	/	/	/	/	/
CCOc1ccccc1-c1nnc2n1N=C(c1ccc(OC)cc1)CS2	/	/	-5.1	/	-10.4	0.2%
CCOc1ccc(-c2cc(C)n3nc(C(=O)Nc4cc(Cl)ccc4O)cc3n2)cc1	-4.2%	0.6%	/	/	/	/
COc1cc(Cl)c(C)cc1NS(=O)(=O)c1c(C)nc2sccn2c1=O	-6.4%	1.6%	/	/	/	/
CC(C)(C)C(=O)/C(=C\c1ccc([N+](=O)[O-])cc1)n1cncn1	/	2.24µM*	-19.5	2.6%	-10.9	2.4%
CCOC(=O)/C(=N\Nc1ccccc1[N+](=O)[O-])c1csc(N)n1	-9.1%	/	35.6	-1.4%	21.4*	-7.5%
N/C(=N\OC(=O)CCCN1C(=O)c2ccccc2C1=O)c1ccc(Br)cc1	-10.9%	/	/	/	/	/
SMILES	Tb PYK inh	Sm TGR inh	Shiga inhibitor	LmPK inh	Cycloheximide cs	Giardia FBPA inh
CCCN1C(=O)/C(=C/c2nc3ccccc3c(=O)[nH]2)c2cc(C)ccc21	3.8%	0.7%	9.0	6.7%	11.4*	-0.8%
Oc1c(Cl)cc(Cl)cc1C1=NNC(c2ccc(Cl)cc2)C1 (configuration not stated)	1.3%	3.16µM*	73.2*	-1.4%	30.8*	6.7%
O=C(N/N=C\C=C\c1ccco1)c1cncc(Br)c1	-1.5%	17.8µM*	-23.6	5.6%	-3.0	?
COc1ccc(CSc2nc3ccncc3n2CC(=O)Nc2cc(C)cc(C)c2)cc1	3.2%	-14.1%	/	/	/	/
CCN(CC)C(=O)c1cccc(NC(=O)CC23CC4CC(CC(C4)C2)C3)c1	-1.4%	-5.5%	-7.8	2.5%	-4.0	-11.4%
CN(C)N1C(=O)CC(N2CCCC2)C1=O (configuration not stated)	-3.8%	22.4µM*	14.3	-2.8%	-2.4	-6.3%
Cc1ccc(NC(=O)c2ccco2)nc1	-20.4%	/	/	/	/	/
CCc1nnc(NC(=O)CSc2nccn2Cc2ccc(F)cc2)s1	3.6%	6.6%	/	/	/	/
NC(=O)C1(N2CCCCC2)CCN(Cc2ccc(Br)cc2)CC1	3.3%	11.4%	13.4	-2.5%	25.9*	-1.3%
O=S(=O)(NCc1cn2ccccc2n1)c1cc(F)ccc1F	2.4%	-22.8%	-6.6	-3.8%	7.7	-10.4%
CCOc1cc(C(=O)OCC(=O)NCc2ccco2)cc(OCC)c1OCC	-9.3%	25.1µM*	13.7	3.4%	-1.4	1.6%
Cc1ccc(-c2c(C(=O)N/N=C/c3c[nH]c4ccccc34)nnn2-c2nonc2N)cc1	9.9%	1.5%	4.5	0.2%	21.9*	-9.0%
Cc1cccc(NC(=O)Cn2c(=O)n(CCc3ccccc3)c(=O)c3ccccc32)c1	-4.6%	8.3%	/	/	/	/
CC(C)(C)OC(=O)N1CCC(c2c(C(=O)NCc3cccs3)cnn2-c2ccc(F)cc2F)CC1	14.3%[15.4 µM]	30.3%	/	/	/	/
NC1=NC(c2ccccc2)N=C(Nc2ccccc2)N1 (configuration not stated)	/	0.2%	19.8	0.7%	14.1*	-6.7%
CC1CCCN(C(=S)Nc2ccc(F)cc2)C1 (configuration not stated)	6.0%	/	8.8	6.9%	7.3	-6.3%
CN(C)c1ccc(/C=N/OC(=O)Nc2ccccc2Cl)cc1	-2.2%	10.2%	95.1*	2.9%	21.5*	-6.9%
Cc1cccc(N2CCN(C(=O)C3CC(=O)N(c4ccc5c(c4)OCCO5)C3)CC2C)c1 (configuration not stated)	-2.4%	44.7µM*	/	/	/	/
O=C(C[C@@H]1C/C=C\CCC(=O)OC[C@H](Cc2ccccc2)NC1=O)N[C@@H](CO)Cc1ccccc1	3.6%	/	/	/	/	/
CCOC(=O)C1(Cc2ccc(OC)cc2)CCN(S(C)(=O)=O)CC1	-3.7%	0.7%	50.1*	16.9%	47.1*	-4.1%
Cc1ccc(C(=O)N/N=C/C=C/c2ccccc2)o1	-1.6%	-18.3%	118.9*	-10.0%	22.4	-15.2%

Screening results as filed in PubChem.
